Measured values as given in the supplement of paper PMC6555819.

Key:
Assay in all cases: PBM binding z-score (relative to random genomic background probes); higher = stronger binding; sequences stand for … in GC…GCGATTGACAGCGTAGAATGAAGG
[1] = system: FXR:RXRa (NR concentration 270 nM, RXRa partner concentration 90 nM)
Summary of the method: (§1)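 Each nuclear receptor dimer, without ligand, was incubated for 1 h on custom Agilent 4×180K protein-binding microarrays. Binding was detected with antibodies against each partner (one per run), and scanned fluorescence was regression-normalized. The binding z-scores are referenced to random human genomic background probes.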

[2] = system: LXRa:RXRa (NR concentration 270 nM, RXRa partner concentration 90 nM)
Summary of the method: as §1

[3] = system: LXRa homodimer (NR concentration 270 nM)
Summary of the method: as §1

[4] = system: LXRb:RXRa (NR concentration 270 nM, RXRa partner concentration 90 nM)
Summary of the method: as §1

[5] = system: LXRb homodimer (NR concentration 270 nM)
Summary of the method: as §1

[6] = system: PPARa:RXRa (NR concentration 270 nM, RXRa partner concentration 90 nM)
Summary of the method: as §1

[7] = system: PPARg:RXRa (NR concentration 180 nM, RXRa partner concentration 90 nM)
Summary of the method: as §1

[8] = system: PPARg:RXRa 270nM:90nM, anti-RXR (NR concentration 270 nM, RXRa partner concentration 90 nM)
Summary of the method: as §1

[9] = system: PPARg:RXRa 30nM:10nM, anti-RXR (NR concentration 30 nM, RXRa partner concentration 10 nM)
Summary of the method: as §1

[10] = system: PPARg:RXRa 90nM:30nM, anti-RXR (NR concentration 90 nM, RXRa partner concentration 30 nM)
Summary of the method: as §1

[11] = system: PPARg:RXRa DBDmut IVT, anti-RXR (DBD mutation: RXRa K156A/R161A, NR concentration 270 nM, RXRa partner concentration 90 nM)
Summary of the method: as §1

[12] = system: PPARg:RXRa IVT, anti-PPARg (NR concentration 270 nM, RXRa partner concentration 90 nM)
Summary of the method: as §1

[13] = system: PPARg DBDmut:RXRa IVT, anti-PPARg (DBD mutation: PPARg1 K132A/R137A, NR concentration 270 nM, RXRa partner concentration 90 nM)
Summary of the method: as §1

[14] = system: PPARg DBDmut IVT, anti-PPARg (DBD mutation: PPARg1 K132A/R137A, NR concentration 270 nM)
Summary of the method: as §1

[15] = system: PPARg homodimer (NR concentration 180 nM)
Summary of the method: as §1

[16] = system: PXR:RXRa (NR concentration 270 nM, RXRa partner concentration 90 nM)
Summary of the method: as §1

[17] = system: PXR homodimer (NR concentration 270 nM)
Summary of the method: as §1

[18] = system: RARa:RXR (NR concentration 270 nM, RXRa partner concentration 90 nM)
Summary of the method: as §1

[19] = system: RARa homodimer (NR concentration 270 nM)
Summary of the method: as §1

[20] = system: RARb:RXRa (NR concentration 270 nM, RXRa partner concentration 90 nM)
Summary of the method: as §1

Sequence	PBM binding z-score [1]	PBM binding z-score [2]	PBM binding z-score [3]	PBM binding z-score [4]	PBM binding z-score [5]	PBM binding z-score [6]	PBM binding z-score [7]	PBM binding z-score [8]	PBM binding z-score [9]	PBM binding z-score [10]	PBM binding z-score [11]	PBM binding z-score [12]	PBM binding z-score [13]	PBM binding z-score [14]	PBM binding z-score [15]	PBM binding z-score [16]	PBM binding z-score [17]	PBM binding z-score [18]	PBM binding z-score [19]	PBM binding z-score [20]
TCGAGTAGGTTAGGGGCGTTCAGAATGGCGTCGA	0.341	0.362	-0.22	0.565	-0.227	0.892	0.197	1.54	0.846	1.56	1.69	1.26	0.15	-0.777	0.542	0.471	0.0132	0.223	-0.263	0.552
AGTCATAGTTCATCTAGGTAACGTAAGATATGCT	2.22	2.66	1.11	1.59	0.357	2.84	2.87	3.22	1.32	2.47	0.73	2.74	1.12	0.57	1.23	2.03	1.24	1.78	0.89	3.26
CTCGAAAGGTCGTGCTCAGTTGAGTATACCAAAC	4.37	3.75	0.291	3.5	0.338	4.85	2.54	3.47	0.941	2.53	0.724	1.41	0.908	0.182	1.01	3.56	0.333	3.85	0.101	3.85
CGAACTAGGTCAAGGACAGTGTATCTCCGCACGC	3.62	2.36	0.431	1.57	-0.208	4.9	7.62	6.48	3.91	5.64	7.97	8.01	3.03	0.882	1.62	1.43	-0.0646	2.03	0.437	3.95
AGAATGAGCTTATACGTAGATCAGGGAAGAAAGT	-0.818	-0.491	-0.371	-0.861	-0.689	-0.706	0.415	-0.614	-0.0699	-0.597	-1.19	-0.676	0.558	0.438	-0.99	-0.359	-0.186	-0.221	-0.183	-1.13
CCTACTGGGCCCAAAAGGTCATTGATGCCGATAA	4.23	4.84	3.68	4.62	0.521	4.61	1.78	3.47	0.593	2.69	0.117	1.66	-0.622	-1.17	2.86	4.97	1.92	5.31	1.46	3.93
ATCGAAAGGTCGACGAGGTGTGTATACACCGTTT	3.98	3.28	0.0715	2.62	0.354	4.22	2.22	3.12	1.02	2.17	0.053	1.53	-0.0457	0.936	1.17	2.67	-0.171	2.91	0.322	3.74
CCTAGTTGGTCACGAGGTCACACACCGGATATGA	4.38	3.84	2.36	3.94	0.56	5	5.28	4.91	2.28	3.65	3.54	5.42	0.987	1.28	2.99	4.79	1.97	4.87	1.29	4.14
GCTATCAGGCCATTTGGGTCACTCAATGACGGGC	0.309	0.382	-0.0509	0.286	0.109	1.73	0.893	0.805	-0.227	0.276	2.06	2.59	-0.109	-0.362	0.448	1.01	0.354	1.2	-0.0153	1.87
CGAACGAGGCCATGAGTTGATAGCAAATGCCGAT	-0.039	-0.24	-0.636	-0.483	-1.01	0.273	0.728	0.586	-0.00312	0.44	1.62	0.713	-0.17	-0.886	0.125	-0.17	-0.294	0.133	-0.191	0.941
CACGAAAGGTCGTGCTCAGGTGAGTATACCAAAC	5.58	4.3	0.166	3.44	0.848	4.88	3.14	3.97	1.14	2.72	1.16	1.86	0.523	0.745	1.9	3.35	0.154	4.28	-0.1	4.13
GATACAGGGTCAGCTAGAGTCCAGAGTATGGAAA	4.63	2.73	-0.197	2.46	-0.266	4.62	3.75	3.12	0.896	1.87	1.24	2.05	0.791	0.0344	1.83	4.14	-0.0221	4.01	0.0956	3.84
TCGCGGAGGACACGAAAGGTCAGAGCTCGACATC	2.61	3.72	2.77	3.12	-0.812	3.59	1.18	2.51	0.965	1.95	0.791	1.5	0.00207	-0.746	2.36	3.97	0.407	4.24	1.04	4.03
TCTCGAAGGACACGAAAGGTCAGAGCTCGACATC	2.94	3.47	2.63	3.26	0.0129	3.58	1.59	3.13	3.42	3.16	2.34	1.64	0.0703	0.551	1.75	3.79	0.247	4.04	0.683	4.23
AGAACGAGGGCATGCTGAGTTGATAGCAGAGTAG	0.426	0.131	-0.52	-0.164	-1.15	1.12	0.939	0.666	0.00172	0.416	2.87	1.99	0.0501	-0.0747	-0.0685	1.14	0.117	0.374	-0.883	1.89
CCTCGGAGGAGAACAGGAGGTCAGAGCTGCCAGA	1.12	1.8	1.57	1.43	-0.244	1.87	0.262	0.0579	-0.552	-0.216	-0.418	0.248	-1.26	-1.78	1.58	1.87	0.761	2.19	0.495	1.95
CGAACTAGGTCAGAACAGGTCAGTGAAGGATGAT	2.92	2.65	0.47	1.69	-0.091	3.73	5.27	4.8	1.67	4.11	7.05	7.16	1.14	1.73	1.66	3.32	0.18	2.3	0.424	3.57
CGTCCAAGGTCAATGCTAGGTCAGTGAAAGCATT	6.67	5.72	2.67	3.98	0.958	5.11	4.02	4.74	1.16	3.17	3.41	3.83	0.477	0.749	6.35	5.01	1.68	6.41	1.72	5.23
CTTTACGGGTCACTGACAGGTTATAGCATTTGGA	5.62	5.09	1.02	3.91	0.469	5.46	5.06	5.14	2.12	4.01	4.85	4.95	0.913	1.44	2.33	3.9	0.619	5.01	0.972	4.14
CGTCCAAGGTCAAAAGTCAGTGAAGAGATGACGG	6.47	5.19	0.641	3.79	1.42	5.14	5.67	5.87	3.41	5	2.6	3.24	0.212	-0.048	1.17	3.92	0.638	4.84	0.448	4.63
CAGCCTAGGTCAGGGCCCGTATAGGAGGAACGTT	1.56	0.731	-0.61	0.395	-1.32	1.72	0.643	0.734	-0.158	0.0498	1.27	1.55	-1.13	-1.09	0.811	-0.134	-0.829	0.752	-0.25	3.23
AGCATGAGGTTACCAAAGATCAGGGAAACGCTTG	1.94	6.48	0.0616	3.13	-0.682	2.77	1.41	1.4	0.579	1.07	0.803	0.996	0.0724	-0.827	0.663	1.38	0.241	2.44	-0.672	2.07
CGAACGAGGGCAAGAGTTGATAGCAAATGCCGAT	0.442	0.206	-0.493	0.236	-0.921	1.52	2.3	2.48	0.687	1.92	3.38	2.22	0.196	-0.307	0.163	0.404	-0.197	0.316	-0.216	2.38
CGTCAAAGTTCAACTAAGGAAACGTAAAGCACGC	7.38	6.47	3.78	4.2	2.11	5.18	5.11	5.68	2.56	4.69	0.565	1.62	1.02	0.369	3.9	4.87	2.97	4.48	1.12	5.19
CCGACTGGGGCAGAATGGTTACCATACCATCCGG	-0.449	-0.782	-0.449	-0.838	-1.2	-0.355	0.778	-0.289	-0.329	-0.35	1.42	0.943	-0.354	-1.29	0.0556	-1.05	-0.973	-0.83	-0.164	0.0446
TCGAGTAGGTTAGGGGCATTCAGAATGGCGTCGA	0.42	0.257	-0.31	0.672	-0.239	1.39	0.676	1.98	1.13	1.76	1.95	1.44	-0.138	-0.987	1.13	0.245	0.264	0.141	-0.19	1.13
CCTTACGGGTCGCTCCAGGTTATAGCATCGGAGT	1.38	2.13	-0.172	0.57	-0.524	1.24	0.136	0.211	-0.551	-0.391	0.145	0.244	-1.18	-0.791	0.495	1.93	-0.171	1.02	-0.313	1.22
GCTTACGGGTCAAAGGTTAGAGCATGAATAGAAT	7.32	5.34	0.175	5.27	-0.0451	6.73	10.6	8.89	8.08	9.45	4.34	5.74	0.587	1.17	3.25	5.59	0.235	7.74	0.552	4.37
GCTCGGAGGACAACGTCAGAGCTTTGTCCGTAGA	-0.816	-1.18	-1	-1.15	-1.11	-0.78	-0.651	-1.1	-1.29	-1.22	-0.91	-0.67	-2	-1.23	-2.11	-0.976	-1.16	-1.29	-1.57	0.852
